Source: PubChem BioAssay (NCATS)
Values joined by “and” are separate entries in the source; they are usually repeats but may differ in a detail not shown here. Identical values can stand only once. Records with an inconclusive call do not appear. Active and inactive are the calls of the source. Unless noted, calls follow the shape of the dose curve; as a rule, active = well fitted curve in either direction with a large enough effect (not every such curve was filed as active); inconclusive = small, poorly fitted or top-dose-only effect, or another doubt; inactive = flat fitted curve, though single readings scatter.

Tests used:
[1] = AP1 Signaling Pathway (AID 357); conditions: ME-180 AP-1-bla reporter, EGF-induced, beta-lactamase ratio, 5 h; at 7.69 µM (top of the series) unless noted;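 also: ME-180 reporter cells stimulated with EGF at its EC50 level; % is scaled to controls: 0 for no effect and ±100 for the full control effect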
Summary of the method: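 Cells are seeded overnight, exposed to compound titrations and an EC50 level of EGF for 5 hours at 37 °C, then loaded with CCF4 dye for 2.5 hours. Beta-lactamase activity under the AP-1 element is read as a blue/green ratio.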

[2] = target: Cytochrome P450 1A2 (Homo sapiens) (UniProt P05177); assay: p450-cyp1a2 (AID 410; calls by dose curve; also: potency is read from the fitted curve at half-maximal effect;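 as to activity change, negative = inhibition: -100% = full effect of reference inhibitor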)
Chain of Cytochrome P450 1A2 (Homo sapiens) (P05177 whole entry, looked up): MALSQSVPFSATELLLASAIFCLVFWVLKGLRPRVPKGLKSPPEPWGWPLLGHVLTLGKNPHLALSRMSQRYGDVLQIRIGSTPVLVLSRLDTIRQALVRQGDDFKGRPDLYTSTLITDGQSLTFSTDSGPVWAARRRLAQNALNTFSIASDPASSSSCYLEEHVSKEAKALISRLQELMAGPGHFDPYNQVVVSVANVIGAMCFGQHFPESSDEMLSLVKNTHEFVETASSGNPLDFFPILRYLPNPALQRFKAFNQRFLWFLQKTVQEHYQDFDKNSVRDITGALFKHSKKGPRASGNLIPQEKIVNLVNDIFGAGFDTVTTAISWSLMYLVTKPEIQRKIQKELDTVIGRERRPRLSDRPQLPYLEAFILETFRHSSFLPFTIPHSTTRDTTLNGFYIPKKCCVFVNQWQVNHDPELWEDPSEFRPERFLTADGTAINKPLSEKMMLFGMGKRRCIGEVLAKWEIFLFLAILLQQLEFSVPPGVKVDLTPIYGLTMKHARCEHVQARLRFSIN
Summary of the method: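 O-Demethylation of luciferin 6' methyl ether by human CYP1A2 is monitored as luciferase luminescence. Substrate sits at Km (100uM); enzyme is 20nM. Values are scaled to 57 uM furafylline as maximal inhibition.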

[3] = NFAT Signaling Pathway (AID 444); conditions: Jurkat NFAT-bla M1, carbachol, beta-lactamase ratio, 5 h; at 7.69 µM (top of the series) unless noted;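 also: carbachol stimulus at about its EC50 of 1 µM final; % is scaled to controls: 0 for no effect and ±100 for the full control effect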
Summary of the method: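 Read-out: CCF4 FRET ratio (460 nm/530 nm) after 1 h RT dye loading, used for %activity and AC50 from titration series. Cells: Jurkat NFAT-β-lactamase/M1 line, treated with compound plus 1 uM carbachol for 5 h, 37 °C.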

[4] = Stat Signaling Pathway (AID 446); conditions: ME-180 SIE beta-lactamase reporter, IL-6 stimulated, 5 h; at 7.69 µM (top of the series) unless noted;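 also: ME-180 cervical cancer cells given 40 pM IL-6 alongside compound; SIE-controlled beta-lactamase reporter measured as 460/530 nm FRET emission ratio; % is scaled to controls: 0 for no effect and ±100 for the full control effect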
Summary of the method: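 Emission at 460 and 530 nm (excitation 405 nm) reports SIE-controlled beta-lactamase in ME-180 cells. Cells received compound with 40 pM IL-6 for 5 hrs at 37 C; data scaled between 300 pM IL-6 and 125 nM JAK-inhibitor controls.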

[5] = target: Glucocorticoid receptor (Homo sapiens) (UniProt P04150); assay: GR-GFP Redistribution (AID 450;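 active = compounds whose dose series gives a full or clear partial fitted curve of increased nuclear translocation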; also: potency is read from the fitted curve at half-maximal effect); conditions: U2OS GR-GFP nuclear translocation, laser cytometry, 2 h
Chain of Glucocorticoid receptor (Homo sapiens) (P04150 whole entry, looked up, the tested form may be a part): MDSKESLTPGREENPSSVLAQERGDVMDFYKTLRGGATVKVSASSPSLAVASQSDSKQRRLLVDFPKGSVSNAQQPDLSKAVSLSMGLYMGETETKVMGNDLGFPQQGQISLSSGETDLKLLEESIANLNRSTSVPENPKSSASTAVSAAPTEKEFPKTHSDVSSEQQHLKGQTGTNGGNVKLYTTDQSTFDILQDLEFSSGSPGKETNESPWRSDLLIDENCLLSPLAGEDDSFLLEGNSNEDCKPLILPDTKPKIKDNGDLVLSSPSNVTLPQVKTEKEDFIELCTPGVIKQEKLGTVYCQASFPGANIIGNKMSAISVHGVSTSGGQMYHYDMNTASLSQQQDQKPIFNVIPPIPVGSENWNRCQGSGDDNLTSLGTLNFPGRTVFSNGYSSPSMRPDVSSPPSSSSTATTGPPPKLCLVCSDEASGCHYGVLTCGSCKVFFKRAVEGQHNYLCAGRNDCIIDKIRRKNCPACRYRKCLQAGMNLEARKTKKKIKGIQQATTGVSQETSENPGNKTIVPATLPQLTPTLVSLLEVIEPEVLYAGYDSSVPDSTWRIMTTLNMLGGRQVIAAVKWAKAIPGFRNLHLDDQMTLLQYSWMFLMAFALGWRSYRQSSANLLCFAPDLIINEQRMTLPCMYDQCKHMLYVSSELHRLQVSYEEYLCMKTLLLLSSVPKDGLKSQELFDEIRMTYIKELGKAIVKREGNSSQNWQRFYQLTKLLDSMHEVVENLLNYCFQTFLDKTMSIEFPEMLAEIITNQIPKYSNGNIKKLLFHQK

[6] = target: Glucocorticoid receptor (Homo sapiens) (UniProt P04150); assay: GR-EFC Redistribution (AID 451; calls by dose curve; also: potency is read from the fitted curve at half-maximal effect); conditions: CHO-K1 GR-EFC translocation, beta-gal luminescence, 2 h
Summary of the method: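 Translocation of GR-ED fusion to nuclear EA restores b-gal, read by luminescence after 1 h room-temperature detection. Engineered CHO-K1 biosensor cells, 1,000/well, exposed 2 h at 37 C to titrations up to 46 uM final.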

[7] = target: Mitogen-activated protein kinase 10 (Mus musculus) (UniProt Q61831); assay: JNK3 AlphaScreen Assay (AID 530);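 also: kinase came from lysate of stimulated human HepG2 cells; signal reports phosphorylation of biotinylated GST-cJun 1-79 at Ser73 with 10 µM ATP; % is scaled to controls: 0 for no effect and ±100 for the full control effect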
Summary of the method: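 qHTS titrations with 15 min compound pre-incubation before adding ATP (10 uM final). Read-out: AlphaScreen of Ser73-phosphorylated biotin-GST-cJun using HepG2 lysate JNK3 activated by IL-1β and TNFα.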

[8] = target: 3',5'-cyclic-AMP phosphodiesterase 4B (Homo sapiens) (UniProt Q07343); assay: qHTS Assay for Inhibitors of PDE-IV (AID 607; active = well fitted activation curve with a large enough effect in the main read-out, with a control signal flat, not every such curve was filed as active; also: % of control where 0% means no effect)
Chain of 3',5'-cyclic-AMP phosphodiesterase 4B (Homo sapiens) (Q07343 whole entry, looked up): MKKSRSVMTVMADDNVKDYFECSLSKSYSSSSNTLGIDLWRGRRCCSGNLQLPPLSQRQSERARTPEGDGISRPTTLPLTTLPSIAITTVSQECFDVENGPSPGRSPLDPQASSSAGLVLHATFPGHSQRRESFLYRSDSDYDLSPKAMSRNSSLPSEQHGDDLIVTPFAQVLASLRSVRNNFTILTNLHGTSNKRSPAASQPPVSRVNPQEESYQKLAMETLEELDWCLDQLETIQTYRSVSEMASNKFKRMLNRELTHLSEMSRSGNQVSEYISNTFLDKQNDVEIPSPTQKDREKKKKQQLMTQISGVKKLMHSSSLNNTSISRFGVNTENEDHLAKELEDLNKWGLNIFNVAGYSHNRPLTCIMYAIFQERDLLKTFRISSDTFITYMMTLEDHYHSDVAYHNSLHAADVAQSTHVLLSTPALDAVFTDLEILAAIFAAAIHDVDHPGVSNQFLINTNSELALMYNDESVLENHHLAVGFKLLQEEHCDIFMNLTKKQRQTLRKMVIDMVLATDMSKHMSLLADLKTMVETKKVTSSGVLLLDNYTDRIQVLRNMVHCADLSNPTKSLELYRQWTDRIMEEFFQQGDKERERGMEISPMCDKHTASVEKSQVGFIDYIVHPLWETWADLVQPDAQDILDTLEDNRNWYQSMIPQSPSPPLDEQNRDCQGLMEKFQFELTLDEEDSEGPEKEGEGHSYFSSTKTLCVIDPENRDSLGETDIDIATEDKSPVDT
Summary of the method: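 The readout is membrane depolarisation from a cAMP-sensing CNG channel, detected with a potential dye at ex 535/em 590. Cells were HEK293-derived (endogenous PDE-IV) at 1000 cells/well, titrated up to 22.9 uM final.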

[9] = target: Cytochrome P450 2C9 (Homo sapiens) (UniProt P11712); assay: qHTS Assay for Inhibitors and Substrates of Cytochrome P450 2C9 (AID 883; active = well fitted curve in the direction sought with a large enough effect; an effect the other way counts as inactive or inconclusive; also: % is scaled to controls: 0 for no effect and ±100 for the full control effect; nearly all actives have a fitted effect of over 60% in size)
Chain of Cytochrome P450 2C9 (Homo sapiens) (P11712 whole entry, looked up): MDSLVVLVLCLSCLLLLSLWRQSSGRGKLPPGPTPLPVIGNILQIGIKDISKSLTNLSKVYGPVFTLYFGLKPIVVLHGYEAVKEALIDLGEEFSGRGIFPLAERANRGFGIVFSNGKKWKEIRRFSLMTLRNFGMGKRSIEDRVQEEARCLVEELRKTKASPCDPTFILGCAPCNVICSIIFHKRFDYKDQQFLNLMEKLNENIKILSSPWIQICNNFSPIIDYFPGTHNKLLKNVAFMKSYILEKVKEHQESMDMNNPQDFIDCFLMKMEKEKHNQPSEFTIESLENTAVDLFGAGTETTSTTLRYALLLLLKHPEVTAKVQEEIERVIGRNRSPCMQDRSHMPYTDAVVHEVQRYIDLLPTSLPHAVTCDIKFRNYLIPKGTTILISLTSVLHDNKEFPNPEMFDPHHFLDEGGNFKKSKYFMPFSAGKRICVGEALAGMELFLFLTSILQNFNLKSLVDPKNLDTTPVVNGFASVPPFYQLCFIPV
Summary of the method: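 Luminescent read-out of deoxyluciferin hydroxylation, normalized to 57uM sulphaphenazole (AC100). Reaction: 10nM enzyme, 100uM Luciferin-H (equal to KM), 25mM KPO4, 10 min compound preincubation, then 60 min with NADPH regeneration, both at 37C.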

[10] = target: Cytochrome P450 3A4 (Homo sapiens) (UniProt P08684); assay: qHTS Assay for Activators of Cytochrome P450 3A4 (AID 885; active = well fitted curve in the direction sought with a large enough effect; an effect the other way counts as inactive or inconclusive; also: nearly all actives have a fitted effect of over 65% in size; also: potency is read from the fitted curve at half-maximal effect)
Chain of Cytochrome P450 3A4 (Homo sapiens) (P08684 whole entry, looked up): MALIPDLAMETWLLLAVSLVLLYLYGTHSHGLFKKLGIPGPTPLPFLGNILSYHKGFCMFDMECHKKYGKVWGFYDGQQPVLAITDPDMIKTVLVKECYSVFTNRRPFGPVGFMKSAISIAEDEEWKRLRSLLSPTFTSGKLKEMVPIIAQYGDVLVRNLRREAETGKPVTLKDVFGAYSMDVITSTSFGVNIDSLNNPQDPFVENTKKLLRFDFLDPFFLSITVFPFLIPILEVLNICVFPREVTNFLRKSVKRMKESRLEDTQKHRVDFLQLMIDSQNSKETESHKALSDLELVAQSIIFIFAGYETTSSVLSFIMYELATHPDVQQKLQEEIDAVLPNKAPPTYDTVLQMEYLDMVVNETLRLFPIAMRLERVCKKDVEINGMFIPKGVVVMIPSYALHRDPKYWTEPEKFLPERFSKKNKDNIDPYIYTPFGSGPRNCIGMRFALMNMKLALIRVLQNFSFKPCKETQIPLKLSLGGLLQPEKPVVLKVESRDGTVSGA
Summary of the method: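 Activators are scored by enhanced luminescence from CYP3A4 conversion of luciferin-PPXE (25uM, equal to KM) to luciferin, after 60 min at RT with an NADPH-regenerating system.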

[11] = target: Cytochrome P450 2D6 (Homo sapiens) (UniProt P10635); assay: qHTS Assay for Inhibitors and Substrates of Cytochrome P450 2D6 (AID 891; active = well fitted curve in the direction sought with a large enough effect; an effect the other way counts as inactive or inconclusive;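 also: luciferin methyl ether substrate demethylated by CYP2D6 with NADPH regeneration; % is scaled to controls: 0 for no effect and ±100 for the full control effect; nearly all actives have a fitted effect of over 60% in size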)
Summary of the method: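 Luminescent read-out of luciferin formed by 5 nM human CYP2D6 demethylating 30 uM Luciferin-ME EGE (Km level) over 60 min at room temperature after NADPH regeneration addition. Data normalized to full inhibition by 1.43 uM quinidine.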

[12] = target: Cytochrome P450 2C19 (Homo sapiens) (UniProt P33261); assay: qHTS Assay for Inhibitors and Substrates of Cytochrome P450 2C19 (AID 899; active = well fitted curve in the direction sought with a large enough effect; an effect the other way counts as inactive or inconclusive; also: % is scaled to controls: 0 for no effect and ±100 for the full control effect; nearly all actives have a fitted effect of over 60% in size)
Summary of the method: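 Luminescence readout of luciferin formed from 10uM Luciferin-H EGE (KM level) by 5 nM CYP2C19 in 50mM KPO4. 60 min NADPH-driven reaction at 37C after 10 min compound preincubation; data scaled to 57uM ketoconazole inhibition.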

[13] = qHTS Assay for Lipid Storage Modulators (AID 1519; calls by dose curve); conditions: Drosophila S3 cells, BODIPY lipid droplet/cell ratio, laser cytometry, cells loaded with oleic acid
Summary of the method: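 Cells seeded at 5,000 per well were treated with compounds over a concentration series and loaded with oleic acid (400 uM, as added). Lipid droplet fluorescence (488 nm excitation, 500-530 nm channel) was read by laser-scanning cytometry and normalized to 20 uM Triacsin C.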

[14] = target: Lysosomal acid glucosylceramidase (Homo sapiens) (UniProt P04062); assay: Glucocerebrosidase-p2 (AID 348; in the data active = potency below about 10 µM; also: potency is read from the fitted curve at half-maximal effect); conditions: purified GBA, blue fluorogenic substrate, 40 min
Chain of Lysosomal acid glucosylceramidase (Homo sapiens) (P04062 whole entry, looked up): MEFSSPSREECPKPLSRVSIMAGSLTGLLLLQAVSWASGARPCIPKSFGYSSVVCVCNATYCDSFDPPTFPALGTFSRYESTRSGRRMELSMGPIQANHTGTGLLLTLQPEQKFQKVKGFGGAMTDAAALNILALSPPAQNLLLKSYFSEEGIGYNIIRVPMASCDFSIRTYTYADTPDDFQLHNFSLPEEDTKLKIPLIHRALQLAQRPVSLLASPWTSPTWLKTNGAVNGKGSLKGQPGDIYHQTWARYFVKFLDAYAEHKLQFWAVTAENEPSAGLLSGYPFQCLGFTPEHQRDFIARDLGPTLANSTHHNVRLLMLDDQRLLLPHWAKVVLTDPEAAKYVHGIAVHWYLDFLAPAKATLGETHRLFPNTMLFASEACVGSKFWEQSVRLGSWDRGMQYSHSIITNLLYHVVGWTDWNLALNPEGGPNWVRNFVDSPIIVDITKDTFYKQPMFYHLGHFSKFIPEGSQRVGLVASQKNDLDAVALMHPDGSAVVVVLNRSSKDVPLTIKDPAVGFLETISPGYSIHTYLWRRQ
Summary of the method: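 Normal human glucocerebrosidase (0.2 nM) with blue fluorogenic substrate (80 uM final) in citrate/phosphate pH 5.9 with 10mM sodium taurocholate, 0.01% tween-20; 40 min RT, NaOH/glycine stop; fluorescence Ex 365/Em 440; AC50 from a titration from 0.6 nM upwards.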

[15] = target: Dual specificity protein kinase CLK4 (Homo sapiens) (UniProt Q9HAZ1); assay: qHTS Assay for Inhibitors of CDC-like Kinase 4 (ADP-FP Assay) (AID 1795; active = well fitted curve in the direction sought with a large enough effect; an effect the other way counts as inactive or inconclusive;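 also: recombinant human CLK4 phosphorylating RS repeat peptide at 1 µM ATP; % is scaled to controls: 0 for no effect and ±100 for the full control effect; nearly all actives have a fitted effect of over 60% in size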)
Chain of Dual specificity protein kinase CLK4 (Homo sapiens) (Q9HAZ1 whole entry, looked up): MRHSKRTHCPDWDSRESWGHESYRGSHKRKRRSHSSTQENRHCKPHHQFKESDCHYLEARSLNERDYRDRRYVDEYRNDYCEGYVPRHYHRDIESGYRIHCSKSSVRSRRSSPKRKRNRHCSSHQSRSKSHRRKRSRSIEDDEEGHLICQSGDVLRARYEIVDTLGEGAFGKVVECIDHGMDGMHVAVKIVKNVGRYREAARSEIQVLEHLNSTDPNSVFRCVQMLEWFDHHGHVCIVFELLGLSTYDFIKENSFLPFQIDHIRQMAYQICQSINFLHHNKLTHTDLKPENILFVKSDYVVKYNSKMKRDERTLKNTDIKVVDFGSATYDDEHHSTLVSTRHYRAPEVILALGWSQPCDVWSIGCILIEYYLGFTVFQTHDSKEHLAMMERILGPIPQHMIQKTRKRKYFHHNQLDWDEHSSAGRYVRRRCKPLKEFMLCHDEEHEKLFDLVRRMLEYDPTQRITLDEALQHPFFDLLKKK
Summary of the method: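 Clk4 6.25 nM; RS peptide 100 uM; ATP 1 uM; 25 mM Tris pH 7.5, 10 mM MgCl2; 1 h reaction. ADP detected via antibody/orange tracer FP displacement; TG003 positive control.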

[16] = target: Ubiquitin carboxyl-terminal hydrolase 1 (Homo sapiens) (UniProt O94782); assay: Inhibitors of USP1/UAF1: Pilot qHTS (AID 504865; active = well fitted curve in the direction sought with a large enough effect; an effect the other way counts as inactive or inconclusive;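 also: rhodamine fluorescence freed from ubiquitin-rhodamine substrate followed over time; top concentration of the series differs between compounds; % is scaled to controls: 0 for no effect and ±100 for the full control effect; nearly all actives have a fitted effect of over 35% in size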)
Chain of Ubiquitin carboxyl-terminal hydrolase 1 (Homo sapiens) (O94782 whole entry, looked up): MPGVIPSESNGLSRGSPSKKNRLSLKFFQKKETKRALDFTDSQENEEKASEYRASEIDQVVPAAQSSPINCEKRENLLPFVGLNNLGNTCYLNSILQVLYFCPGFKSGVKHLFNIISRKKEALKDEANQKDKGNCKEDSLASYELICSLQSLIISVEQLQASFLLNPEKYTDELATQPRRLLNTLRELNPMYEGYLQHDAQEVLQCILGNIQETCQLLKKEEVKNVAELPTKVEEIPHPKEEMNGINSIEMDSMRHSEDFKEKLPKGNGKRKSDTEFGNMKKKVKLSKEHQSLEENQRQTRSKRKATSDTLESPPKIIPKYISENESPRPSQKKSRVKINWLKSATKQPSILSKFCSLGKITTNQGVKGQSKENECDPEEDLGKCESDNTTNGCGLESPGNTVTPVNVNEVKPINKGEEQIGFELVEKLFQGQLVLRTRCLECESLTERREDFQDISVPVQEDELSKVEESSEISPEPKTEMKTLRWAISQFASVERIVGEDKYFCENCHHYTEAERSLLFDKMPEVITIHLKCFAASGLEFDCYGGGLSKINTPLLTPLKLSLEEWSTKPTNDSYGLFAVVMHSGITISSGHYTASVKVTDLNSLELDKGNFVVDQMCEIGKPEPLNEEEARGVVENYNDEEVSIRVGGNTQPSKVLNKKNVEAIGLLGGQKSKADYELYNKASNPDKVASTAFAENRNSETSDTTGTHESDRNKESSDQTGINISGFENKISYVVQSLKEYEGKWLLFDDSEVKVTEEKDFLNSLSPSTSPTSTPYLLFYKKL
Summary of the method: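 In 50mM HEPES pH 7.8 containing 0.5mM EDTA, 1mM TCEP, 0.1 mg/ml BSA and 0.01% Tween-20, 1nM USP1/UAF1 is exposed to compound for 15 min, then Ub-Rho (150nM final) is added and fluorescence is read over time.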

[17] = target: Cytochrome P450 3A4 (Homo sapiens) (UniProt P08684); assay: qHTS Assay for Inhibitors and Substrates of Cytochrome P450 3A4 (AID 884; active = well fitted curve in the direction sought with a large enough effect; an effect the other way counts as inactive or inconclusive; also: nearly all actives have a fitted effect of over 50% in size; also: potency is read from the fitted curve at half-maximal effect)
Summary of the method: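 Luminescent readout of luciferin produced by CYP3A4 (20 nM) dealkylation of Luciferin-PPXE, 25 uM (its KM). NADPH-driven reaction ran 60 min at RT after 10 min compound preincubation; data scaled to 57 uM ketoconazole as 100% inhibition.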

[18] = qHTS Assay for Identification of Small Molecule Agonists for Hypoxia Response Element Signaling Pathway (AID 914; active = well fitted activation curve with a large enough effect in the signal ratio, with a control signal flat, not every such curve was filed as active; the % refers to the signal ratio; also: potency is read from the fitted curve at half-maximal effect); conditions: ME-180 (cervical carcinoma) HRE-bla reporter, beta-lactamase ratio, CoCl2, 17 h; activation: stronger effect = higher value
Summary of the method: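 Reporter activity (beta-lactamase, CCF4 460nm/530nm ratio) in HRE-bla ME-180 cells is recorded after 17 h compound exposure with EC50 CoCl2 at 37 degrees Celsius. AC50 values come from titration data.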

[19] = target: Dual specificity protein kinase CLK4 (Homo sapiens) (UniProt Q9HAZ1); assay: qHTS Assay for Inhibitors of CDC-like Kinase 4 (Kinase-Glo Assay) (AID 1770; active = well fitted curve in the direction sought with a large enough effect; an effect the other way counts as inactive or inconclusive; also: % is scaled to controls: 0 for no effect and ±100 for the full control effect; nearly all actives have a fitted effect of over 65% in size)
Summary of the method: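 Substrate mix (RS peptide 100 uM, ATP 1 uM) dispensed, compound pinned in, then Clk4 added to 25 nM final. Incubated 4.5 h at RT; Kinase-Glo reagent added, luminescence read after 5 min.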

[20] = target: Dual specificity protein kinase CLK4 (Homo sapiens) (UniProt Q9HAZ1); assay: qHTS Assay for Inhibitors of CDC-like Kinase 4 (ADP-Glo Assay) (AID 1771; active = well fitted curve in the direction sought with a large enough effect; an effect the other way counts as inactive or inconclusive; also: % is scaled to controls: 0 for no effect and ±100 for the full control effect; nearly all actives have a fitted effect of over 70% in size)
Summary of the method: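 Compounds are pin-transferred onto substrate mix (100 uM RS peptide, 1 uM ATP), then 25 nM Clk4 is added. After 1 hr at room temperature, ADP-Glo reagent runs 45 min, detection reagent 30 min, then luminescence is read.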

[21] = Confirmation and Secondary Assay for Modulators of Hemoglobin Beta Chain Splicing at IVS2 654 locus (AID 910; active = well fitted curve in the direction sought with a large enough effect; an effect the other way counts as inactive or inconclusive;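 also: HeLa cells stably carrying EGFP split by mutant beta-globin IVS2-654 intron; per-well total GFP intensity by laser scanning cytometry after 2-day treatment; % of control where 0% means no effect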)
Summary of the method: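 Readout: per-well total peak green fluorescence (488 nm ex, 500–520 nm em) from objects 5–250 µm, reflecting correct splicing of an EGFP-654 reporter. Compounds were applied for 2 days at 37 °C to overnight-plated HeLa EGFP-654 cells; controls were DMSO and 500 nM IVS2-654 PNA.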

[22] = Confirmation and Secondary Assay for Modulators of Hemoglobin Beta Chain Splicing at IVS2 705 locus (AID 930; active = well fitted curve in the direction sought with a large enough effect; an effect the other way counts as inactive or inconclusive;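 also: HeLa cells stably expressing the EGFP-705 splicing reporter; GFP fluorescence per well restored by corrected splicing of the IVS2-705 intron in EGFP; % of control where 0% means no effect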)
Summary of the method: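 Stable HeLa line with EGFP disrupted by mutant beta-globin intron 2 (705). Overnight attachment, then 2 days of compound at 37C, 5% CO2. Signal: peak GFP intensity summed over objects 5-250 µm.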

[23] = target: Cytochrome P450 2D6 (Homo sapiens) (UniProt P10635); assay: Cytochrome P450 family 2 subfamily D member 6 (CYP2D6) small molecule antagonists: luciferase biochemical (cell-free) qHTS assay (AID 1645840; active = well fitted curve in the direction sought with a large enough effect in the repeat runs; an effect the other way counts as inactive or inconclusive; also: potency is read from the fitted curve at half-maximal effect; nearly all actives have a fitted effect of over 55% in size)
Summary of the method: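 P450-Glo CYP2D6 system: proluciferin substrate converted by enzyme to luciferin, read by luminescence proportional to activity. Enzyme-substrate mix with compound 10 min at room temperature, then NADPH regeneration 1 h before detection reagent.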

[24] = target: Cytochrome P450 2C9 (Homo sapiens) (UniProt P11712); assay: Cytochrome P450 family 2 subfamily C member 9 (CYP2C9) small molecule antagonists: luciferase biochemical (cell-free) qHTS assay (AID 1645842; active = well fitted curve in the direction sought with a large enough effect in the repeat runs; an effect the other way counts as inactive or inconclusive; also: potency is read from the fitted curve at half-maximal effect; nearly all actives have a fitted effect of over 55% in size)
Summary of the method: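 P450-Glo CYP2C9 system: proluciferin substrate with enzyme in mix containing 0.4% BSA, 10 min at room temperature, then NADPH regeneration solution added and incubated 1 h at 37C. Detection reagent stopped reaction; luminescence read after 20 min as RLU.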

[25] = measured here: cell count channel max response
[26] = measured here: lipid channel max response

COc1c2ccoc2nc2c(OC)c(OC[C@H](O)C(C)(C)O)ccc12
-11%: max response [13, 26]
inactive: activity change, negative = inhibition [1] 1.86% [at 17.2 µM] | activity change, negative = inhibition [3] 15.7% [at 17.2 µM] | activity, negative = inhibition [4] -10.7% [at 17.2 µM] | Potency [5] > 20.6 µM and > 46 µM | Potency [6] > 20.6 µM and > 46 µM | Potency [7] | Potency [8] | Potency [9] | Potency [10] | Potency [11] | Potency [12] | activity change, negative = inhibition ([13]; at 25.7 µM (top of the series)) -1.84%
-8.76%: max response [13, 25]
active: Potency [2] 10 µM and 25.1 µM

COc1ccc(C(=O)N2CCC3(CCN(C(=O)Nc4cccc(F)c4)CC3)CC2)cc1
13.8%: max response [13, 25]
inactive: activity change, negative = inhibition [1] -28.3% | Potency [2] | activity change, negative = inhibition [3] 7.36% | activity, negative = inhibition [4] -5.59% | Potency [6] > 46 µM | Potency [7] | Potency [8] | activity change, negative = inhibition ([13]; at 57.5 µM (top of the series)) 6.16%
22%: max response [13, 26]

O=C(Oc1ccccc1)N1CCC2(CCCN(c3cccc(-c4ccccc4)c3)C2)CC1
inactive: Potency [14] > 11.4 µM | Potency [2] | activity change, negative = inhibition [3] -27.7% | activity, negative = inhibition [4] 2.68% | Potency [6] > 46 µM | Potency [7] | Potency [8] | Potency [10]

COc1ccccc1-c1nc(NCCN2CCOCC2)c2ccccc2n1
active: Potency [2] 7.94 µM
inactive: Potency [14] > 11.4 µM | activity change, negative = inhibition [1] 7.09% | activity change, negative = inhibition [3] -28.2% | activity, negative = inhibition [4] 29.7% | Potency [5] > 46 µM | Potency [6] > 46 µM | Potency [7] | Potency [8] | Potency [10] | Potency [15] | Potency [16]

CN1CCN(c2ncc3nc(-c4ccc(Cl)cc4)c(=O)n(C)c3n2)CC1
active: Potency [10] 12.6 µM | Potency [18] 3.16 µM
inactive: Potency [14] > 11.4 µM | Potency [5] > 9.22 µM | Potency [6] > 46 µM | Potency [7] | Potency [8] | Potency [17] | Potency [19] | Potency [20] | Potency [15] | Potency [16]

O=c1c(O)c(-c2ccc(O)cc2)oc2ccccc12
inactive: Potency [10] | Potency [21] | outcome [22] | activity change, negative = inhibition ([13]; at 57.5 µM (top of the series)) 8.84%
-12.3%: max response [13, 25]
active: Potency [17] 12.6 µM
-1%: max response [13, 26]

COc1ccc(-n2c(=O)c(C)nc3cncnc32)cc1
active: Potency [17] 5.01 µM
inactive: Potency [14] > 11.4 µM | activity change, negative = inhibition [1] -7.74% | Potency [2] | activity change, negative = inhibition [3] 7.82% | activity, negative = inhibition [4] -15.1% | Potency [5] > 9.22 µM | Potency [6] > 46 µM | Potency [7] | Potency [8] | Potency [10]

CS(=O)(=O)N1CCC[C@@]2(CCN(c3ncccn3)C2)C1
inactive: Potency [14] > 11.4 µM | activity change, negative = inhibition [1] -9.3% | Potency [2] | activity change, negative = inhibition [3] 16.2% | activity, negative = inhibition [4] -19.8% | Potency [6] > 46 µM | Potency [7] | Potency [8]

Cc1ccc(Cn2c(C)c3cnn(CC(=O)NCc4ccccc4)c(=O)c3c2C)cc1
active: Potency [23] 9.52 µM | Potency [24] 12 µM

N#Cc1cccc(-c2cc(NCc3cccnc3)ncn2)c1
inactive: Potency [14] > 11.4 µM | activity change, negative = inhibition [1] 11.5% | activity change, negative = inhibition [3] 3.13% | activity, negative = inhibition [4] -25.4% | Potency [5] > 46 µM | Potency [6] > 46 µM | Potency [7] | Potency [8] | Potency [10] | Potency [16]
active: Potency [2] 0.0398 µM | Potency [17] 2.51 µM
